Among the test systems are LCK; LIMK1; LIMK2; LRRK2; LTK; LYN; MAK.
Conditions in all cases: concentration: 1 μM, replicates: in singlicate; n = 1
Another assay deals with T1, LKB1.
T1 construct: gene STK11

For another assay, the system named is T2, LOK.
T2 construct: gene STK10

For a further assay, the system named is T3, LZK.
T3 construct: gene MAP3K13

Here are results for 16 compounds from article PMC5540273 (PLoS ONE, 2017).
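Note: KINOMEscan kinase panel screen.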

Take `Cl.c1ccc(-c2ccc3c(Nc4ccc5[nH]ncc5c4)ccnc3c2)nc1` [GW440137]: the “%Inh” value in the assay on LCK worked out at 42%; with LIMK1, 9%; in the assay on LIMK2, 23%; in the assay with LKB1, 0%; in the assay with LOK, 2%; in the assay with LRRK2, 0%. Further, the “%Inh” value with LTK is 18%; in the assay on LYN, 31%; with LZK, 1%; with MAK, 21%.

With `Cl.Cl.NCC(C(=O)Nc1cc(Br)c(-c2ccnc3[nH]ccc23)s1)c1ccccc1` (stereo not shown) [GSK1269851], the “%Inh” value in the assay with LCK is reported as 28%; in the assay on LIMK1, 27%; in the assay on LIMK2, 0%; in the assay with LKB1, 78%; with LOK it was 0%; with LRRK2, 20%. Moreover, the “%Inh” value is recorded as 0% in the assay on LTK, 0% with LYN, 0% with LZK and 1% in the assay with MAK.

As for `Cc1ccc(C(=O)N2CC[C@@H](O)C2)cc1-n1c(C)cc(OCc2ccc(F)cc2F)c(Br)c1=O`, the “%Inh” value in the assay with LCK was determined as 99.4%; in the assay with LIMK1, 0%; in the assay with LIMK2 it was 0%; in the assay with LKB1 it was 36%; in the assay on LOK, 0%; with LRRK2 it was 0%. In addition, the “%Inh” value turned out to be 0% with LTK, 74% with LYN, 0% in the assay on LZK and 0% in the assay on MAK.

Turning to `COc1cc(Nc2nccc(N3CCC(NC(=O)Nc4cccc(C(C)=O)c4)C3)n2)cc(OC)c1OC` (stereo not shown) [GSK1379753], the “%Inh” value came to 15% in the assay on LCK; 51% in the assay with LIMK1; 43% in the assay with LIMK2; 0% in the assay on LKB1; 20% in the assay with LOK; 0% with LRRK2. Besides, the “%Inh” value came to 100% in the assay on LTK, 60% with LYN, 0% in the assay with LZK and 30% in the assay with MAK.

`CCn1c(-c2nonc2N)nc2c(C#CC(C)(C)O)ncc(OCCCCN)c21.O=C(O)C(F)(F)F.O=C(O)C(F)(F)F` [GSK507274]: the “%Inh” value with LCK turned out to be 0%; in the assay with LIMK1 it was 0%; in the assay with LIMK2 it was 0%; in the assay on LKB1 it was 0%; in the assay on LOK it was 0%; in the assay on LRRK2, 45%. For the same compound, the “%Inh” value with LTK came to 0%; in the assay with LYN, 0%; in the assay on LZK, 0%; in the assay on MAK, 88%.

Take `O=c1[nH]cc(-c2ccc(N3CCOCC3)cc2)c2sc(-c3cn[nH]c3)cc12` [GSK2276055]: the “%Inh” value with LCK came out at 9%; in the assay with LIMK1, 0%; in the assay with LIMK2, 0%; in the assay with LKB1 it was 0%; in the assay on LOK it was 0%; in the assay on LRRK2, 0%. Also, the “%Inh” value in the assay on LTK stood at 5%; in the assay with LYN, 0%; in the assay with LZK it was 0%; in the assay on MAK it was 30%.

Turning to `Cl.NC(=O)c1cccc(Nc2nccc(Nc3ccc(Oc4c(Cl)cccc4Cl)c(Cl)c3)n2)c1` [GW659009], the “%Inh” value in the assay on LCK came to 54%; in the assay with LIMK1, 12%; in the assay with LIMK2 it was 0%; in the assay on LKB1, 0%; with LOK, 49%; in the assay with LRRK2, 17%. The “%Inh” value came out at 80% with LTK, 34% in the assay with LYN, 0% with LZK and 27% in the assay with MAK.

Take `COc1cc(Nc2nccc(-c3c(-c4cccc(NC(=O)c5c(F)cccc5F)c4)nn4ccccc34)n2)cc(OC)c1OC` [GSK323521]: the “%Inh” value turned out to be 23% in the assay on LCK; 2% in the assay with LIMK1; 12% with LIMK2; 0% with LKB1; 85% in the assay with LOK; 0% in the assay with LRRK2. In addition, the “%Inh” value amounted to 26% with LTK, 28% with LYN, 0% in the assay with LZK and 9% in the assay with MAK.

Regarding `Fc1ccc(-c2ncn(C3CCNCC3)c2-c2ccnc(Oc3ccc(-c4ccccc4)cc3)n2)cc1` [SB-245391], the “%Inh” value in the assay on LCK came out at 0%; in the assay with LIMK1, 0%; with LIMK2, 0%; in the assay with LKB1, 0%; in the assay on LOK, 21%; in the assay with LRRK2, 0%. Moreover, the “%Inh” value in the assay on LTK was 12%; in the assay on LYN, 9%; in the assay with LZK, 0%; with MAK, 10%.

In the case of `COc1ccc(Nc2nccc(N3CCC(NC(=O)Nc4cccc(OC)c4)C3)n2)cc1` (stereo not shown) [GSK1379742], the “%Inh” value with LCK amounted to 13%; in the assay on LIMK1, 4%; with LIMK2 it was 0%; in the assay with LKB1 it was 0%; in the assay on LOK, 0%; in the assay on LRRK2, 14%. In addition, the “%Inh” value is on record as 0% in the assay on LTK, 0% in the assay with LYN, 0% in the assay on LZK and 17% in the assay on MAK.

As to `O=C(Nc1cccc(-c2nn3ccccc3c2-c2ccnc(Nc3cccc(C(F)(F)F)c3)n2)c1)c1c(F)cccc1F` [GSK292658], the “%Inh” value is 95.2% in the assay on LCK; 0% in the assay with LIMK1; 5% with LIMK2; 0% in the assay with LKB1; 80% in the assay with LOK; 1% with LRRK2. For the same compound, the “%Inh” value in the assay with LTK is recorded as 3%; with LYN, 72%; in the assay on LZK, 0%; in the assay on MAK it was 25%.

`COCCOCCOc1cc2ncc3c4ccc(C#N)cc4[nH]c3c2cc1OC`: the “%Inh” value with LCK is recorded as 35%; with LIMK1, 16%; in the assay with LIMK2 it was 1%; in the assay with LKB1, 15%; in the assay with LOK it was 73%; in the assay on LRRK2, 95.4%. Also, the “%Inh” value in the assay on LTK came to 34%; in the assay on LYN, 31%; in the assay on LZK, 1%; in the assay with MAK, 0%.

As for `CCS(=O)(=O)c1ccc(OC)c(Nc2nccc(-c3c(-c4cccc(NC(=O)c5c(F)cccc5F)c4)nn4ncccc34)n2)c1` [GSK326180], the “%Inh” value stood at 56% in the assay on LCK; 23% with LIMK1; 3% with LIMK2; 0% with LKB1; 92.1% in the assay with LOK; 0% with LRRK2. Also, the “%Inh” value with LTK turned out to be 19%; in the assay with LYN it was 30%; in the assay on LZK, 0%; in the assay on MAK it was 15%.

For the compound `c1ccc(-c2n[nH]cc2Nc2ccnc3ccccc23)nc1` [GW694077], the “%Inh” value stood at 0% in the assay on LCK; 0% in the assay on LIMK1; 13% in the assay on LIMK2; 94% in the assay on LKB1; 0% with LOK; 78% with LRRK2. Further, the “%Inh” value in the assay on LTK, in the assay on LYN, in the assay on LZK and in the assay with MAK was 0% in each case.

Turning to `COc1cccc(NC(=O)NC2CCN(c3ccnc(Nc4cc(OC)c(OC)c(OC)c4)n3)C2)c1` (stereo not shown) [GSK1379763], the “%Inh” value with LCK was 14%; with LIMK1 it was 21%; in the assay on LIMK2, 34%; in the assay on LKB1 it was 2%; in the assay with LOK, 43%; in the assay on LRRK2 it was 0%. In addition, the “%Inh” value with LTK is given as 62%; in the assay on LYN it was 0%; in the assay with LZK, 25%; in the assay on MAK, 23%.

In the case of `Cl.c1ccc(-c2ccc3c(Nc4ccc5[nH]ccc5c4)ccnc3c2)nc1` [GW440138], the “%Inh” value came out at 70% with LCK; 0% in the assay on LIMK1; 0% in the assay with LIMK2; 0% with LKB1; 51% in the assay with LOK; 0% in the assay on LRRK2. The “%Inh” value in the assay on LTK is 18%; with LYN it was 47%; in the assay on LZK it was 39%; with MAK it was 1%.
